Laboratory results as given in PubChem BioAssay.
Calls of active or inactive are those of the source. Unless noted, how the calls were made is not given here.

Legend:
[1] = anti-His antibody binders, primary screen, artefact control for SMM control protein annotation, biochemical, small-molecule microarray, 635 nm fluorescence (AID 1128); conditions: anti-His Alexa647 antibody binding, higher = more signal;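 further: score merges feature fluorescence with signal-to-noise for each printed compound spot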
[2] = test system: Human papillomavirus type 1a E7 protein (residues 1-88); test: HPV1a E7 small-molecule binders, primary screen, biochemical, small-molecule microarray, residues 1-88, 635 nm (AID 1129); conditions: small-molecule microarray binding, fluorescence 635 nm; higher = more signal
[3] = target: Focal adhesion kinase 1 (Homo sapiens) (UniProt Q05397); test: small-molecule microarray binders of FAK, primary screen, biochemical, 635/667 nm fluorescence, BSA, DTT (AID 1130); conditions: PTK2 binding, 635 nm fluorescence, higher = more signal;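 further: composite of spot emission at 667 nm and signal to noise over triplicate slides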
[4] = test system: Fibrinogen (Alexa647-labelled); test: fibrinogen binders on compound microarrays, profiling panel, artefact control for SMM control-protein annotation, biochemical, small-molecule microarray, 635/667 nm fluorescence (AID 1131); conditions: fibrinogen-A647 binding fluorescence, higher = more signal;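 further: z-score merges 667 nm fluorescence with per-spot signal-to-noise over triplicate slides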
[5] = target: Follistatin (Homo sapiens) (UniProt P19883); test: follistatin binders on small-molecule microarrays, primary screen, biochemical, small-molecule microarray, 635/667 nm fluorescence (AID 1132); conditions: FST binding, 635 nm fluorescence, higher = more signal
[6] = target: Fibroblast growth factor 2 (Homo sapiens) (UniProt P09038); test: FGF2 binders on small-molecule microarrays, primary screen, biochemical, small-molecule microarray, 635/667 nm fluorescence (AID 1133); conditions: small-molecule microarray binding, FGF2, fluorescence 635/667; higher = more signal
[7] = mitochondrial membrane potential change in A549 cells, profiling panel, cell-based, JC-1 fluorescence, basal, 24 h, 100 nL (AID 1138); conditions: higher = more signal;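 further: A549 lung adenocarcinoma cells under basal conditions with no added stimulus; test concentration not given here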
Lefty1 = Lefty1 binders on small-molecule microarrays, primary screen, biochemical, small-molecule microarray, 635/667 nm fluorescence (AID 1139); conditions: small-molecule microarray binding, fluorescence 635/667; higher = more signal
[8] = test system: wheat germ agglutinin (Triticum aestivum), Alexa647-labelled; test: wheat germ agglutinin binders on compound microarrays, profiling panel, artefact control for SMM control-protein annotation, biochemical, small-molecule microarray, 635/667 nm fluorescence (AID 1140); conditions: WGA-A647 binding, 635 nm fluorescence, higher = more signal;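 further: score merges 667 nm feature emission with signal to noise over triplicate slides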
[9] = target: Luciferin 4-monooxygenase (Photinus pyralis) (UniProt P08659); test: firefly luciferase enzyme inhibitors, primary screen, biochemical, luminescence, purified enzyme, 2006 set (AID 1141); conditions: SteadyGlo luminescence, 30 min, higher = more signal, called active from +8 up or from −8 down;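 further: cell-free assay with purified firefly luciferase at 100 ng per well in PBS; test concentration not given here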
[10] = test system: Wnt5a (protein binding on small-molecule microarray); test: Wnt5a binders on small-molecule microarray, primary screen, biophysical, 635/667 nm fluorescence (AID 1142); conditions: 635 nm fluorescence, higher = more signal;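 further: fluorescence read at 667 nm with signal to noise per printed feature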
[11] = cell viability in Huh7 cells, primary screen, cytotoxicity control for HCV replication inhibitor project, CellTiter-Glo luminescence, basal, 48 h (AID 1143); conditions: Huh7 HCV replicon, higher = more signal, called active from +8 up or from −8 down;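 further: Huh7 hepatoma cells carrying a hepatitis C replication reporter with no stimulus; test concentration not given here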
[12] = P. aeruginosa biofilm formation inhibitors, primary screen, PAO1 strain, BacTiter-Glo luminescence, LB-PBS (AID 1144); conditions: 12 h, higher = more signal
[13] = CREB reporter modulators without forskolin, primary screen, cell-based, PC12, CRE-LacZ reporter, unstimulated (AID 1145); conditions: no forskolin, luminescence, 4.5 h, higher = more signal, called active from +8 up or from −8 down
[14] = CREB reporter modulators under forskolin, primary screen, cell-based, PC12, CRE-LacZ reporter, forskolin-stimulated (AID 1146); conditions: luminescence, 4.5 h, higher = more signal, called active from +8 up or from −8 down;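 further: PC12 cells with 6xCRE LacZ reporter stimulated by forskolin 10 µM; beta-galactosidase reporter signal reflecting CREB driven transcription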
[15] = target: Streptavidin (Streptomyces avidinii) (UniProt P22629); test: streptavidin binders on small-molecule microarray, primary screen, artefact control for SMM compound annotation, biophysical, 635/667 nm fluorescence (AID 1147); conditions: streptavidin binding, higher = more signal;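 further: signal reflects streptavidin binding to arrayed compounds as a control protein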
[16] = small-molecule binders of probe aInhba, primary screen, biochemical, small-molecule microarray, 635/667 nm fluorescence (AID 1148); conditions: higher = more signal;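 further: score merges 667nm spot fluorescence with signal-to-noise for antibody binding to printed compounds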
Torsin-1A (Homo sapiens) [17] = target: Torsin-1A (Homo sapiens) (UniProt O14656); test: torsin A binders from cell lysate, primary screen, small-molecule microarray, wild-type, 635/667 nm (AID 1149); conditions: COS7 hTOR1A-WT lysate, 635 nm fluorescence, higher = more signal
Torsin-1A (Homo sapiens) [18] = target: Torsin-1A (Homo sapiens) (UniProt O14656); test: small-molecule binders of mutant TOR1A in lysate, primary screen, cell lysate, small-molecule microarray, COS7 lysate, 635/667 nm fluorescence (AID 1150); conditions: COS7 hTOR1A mutant lysate, 635 nm fluorescence, higher = more signal;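 further: score pools 667 nm emission and signal to noise measuring lysate protein binding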
[19] = test system: Sonic hedgehog protein (Shh); test: small-molecule binders of Shh protein, primary screen, biochemical, small-molecule microarray, 635/667 nm fluorescence (AID 1151); conditions: small-molecule microarray binding, 635 nm fluorescence; higher = more signal;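 further: Shh protein binding to compounds spotted on small-molecule microarray slides; score combines spot fluorescence intensity with signal-to-noise across triplicate slides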

Luciferin 4-monooxygenase (Photinus pyralis), sequence (P08659 whole entry, looked up): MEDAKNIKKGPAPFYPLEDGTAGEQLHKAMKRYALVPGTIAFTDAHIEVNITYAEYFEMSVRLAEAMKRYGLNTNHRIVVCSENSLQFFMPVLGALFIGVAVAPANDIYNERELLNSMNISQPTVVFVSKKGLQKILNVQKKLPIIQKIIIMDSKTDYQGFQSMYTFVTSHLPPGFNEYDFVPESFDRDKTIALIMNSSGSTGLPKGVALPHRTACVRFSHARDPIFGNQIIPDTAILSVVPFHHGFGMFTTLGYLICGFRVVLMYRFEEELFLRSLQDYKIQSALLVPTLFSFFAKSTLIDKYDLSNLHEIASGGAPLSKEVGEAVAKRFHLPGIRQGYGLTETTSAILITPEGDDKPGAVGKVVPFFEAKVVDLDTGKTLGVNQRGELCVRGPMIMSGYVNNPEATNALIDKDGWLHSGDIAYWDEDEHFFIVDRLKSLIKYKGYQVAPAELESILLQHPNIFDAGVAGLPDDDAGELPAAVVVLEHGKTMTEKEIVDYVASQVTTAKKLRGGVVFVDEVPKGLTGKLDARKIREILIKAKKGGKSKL
Focal adhesion kinase 1 (Homo sapiens), sequence (Q05397 whole entry, looked up): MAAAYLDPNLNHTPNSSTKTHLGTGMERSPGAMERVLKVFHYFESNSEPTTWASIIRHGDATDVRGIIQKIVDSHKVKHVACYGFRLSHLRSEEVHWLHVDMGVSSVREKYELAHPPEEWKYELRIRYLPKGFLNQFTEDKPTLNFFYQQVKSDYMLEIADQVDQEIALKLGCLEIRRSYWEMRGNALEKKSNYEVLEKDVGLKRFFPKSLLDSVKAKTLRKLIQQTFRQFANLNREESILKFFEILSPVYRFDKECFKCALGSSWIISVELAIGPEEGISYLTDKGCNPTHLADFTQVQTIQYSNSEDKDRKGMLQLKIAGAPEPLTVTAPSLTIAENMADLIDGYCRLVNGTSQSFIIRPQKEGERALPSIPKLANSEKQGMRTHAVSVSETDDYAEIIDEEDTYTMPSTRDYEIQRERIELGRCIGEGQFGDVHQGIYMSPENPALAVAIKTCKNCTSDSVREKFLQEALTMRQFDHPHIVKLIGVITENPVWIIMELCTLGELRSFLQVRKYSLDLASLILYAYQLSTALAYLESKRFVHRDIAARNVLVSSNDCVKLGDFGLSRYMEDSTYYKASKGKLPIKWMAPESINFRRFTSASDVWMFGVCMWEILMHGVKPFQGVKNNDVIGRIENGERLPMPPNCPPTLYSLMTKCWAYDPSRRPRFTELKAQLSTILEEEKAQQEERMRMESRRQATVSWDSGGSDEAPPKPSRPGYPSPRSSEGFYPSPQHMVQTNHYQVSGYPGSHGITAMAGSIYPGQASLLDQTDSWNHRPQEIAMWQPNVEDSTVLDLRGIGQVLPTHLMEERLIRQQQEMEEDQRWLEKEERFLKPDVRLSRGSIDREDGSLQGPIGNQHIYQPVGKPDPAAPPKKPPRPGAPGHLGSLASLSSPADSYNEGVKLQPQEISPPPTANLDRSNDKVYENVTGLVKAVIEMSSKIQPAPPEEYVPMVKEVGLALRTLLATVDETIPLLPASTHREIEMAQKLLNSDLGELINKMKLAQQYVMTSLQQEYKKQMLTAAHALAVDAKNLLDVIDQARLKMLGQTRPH
Fibroblast growth factor 2 (Homo sapiens), sequence (P09038 whole entry, looked up): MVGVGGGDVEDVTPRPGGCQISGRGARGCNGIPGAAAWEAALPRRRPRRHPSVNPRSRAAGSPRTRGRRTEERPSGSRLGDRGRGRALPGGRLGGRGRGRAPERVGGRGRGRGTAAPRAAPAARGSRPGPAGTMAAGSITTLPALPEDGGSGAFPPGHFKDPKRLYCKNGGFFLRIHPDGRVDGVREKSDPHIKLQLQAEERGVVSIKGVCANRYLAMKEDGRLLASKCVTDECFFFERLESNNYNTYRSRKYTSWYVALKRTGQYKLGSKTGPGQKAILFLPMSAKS
Torsin-1A (Homo sapiens), sequence (O14656 whole entry, looked up): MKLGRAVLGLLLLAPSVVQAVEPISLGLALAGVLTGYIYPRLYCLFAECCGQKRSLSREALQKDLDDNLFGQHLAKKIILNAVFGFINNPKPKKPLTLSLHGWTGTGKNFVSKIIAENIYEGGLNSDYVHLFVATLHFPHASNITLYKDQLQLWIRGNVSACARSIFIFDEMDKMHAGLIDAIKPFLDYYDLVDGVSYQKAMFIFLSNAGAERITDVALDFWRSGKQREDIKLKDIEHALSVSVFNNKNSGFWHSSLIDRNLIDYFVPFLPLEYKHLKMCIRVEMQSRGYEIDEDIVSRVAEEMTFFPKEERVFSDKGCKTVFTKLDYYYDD
Follistatin (Homo sapiens), sequence (P19883 whole entry, looked up): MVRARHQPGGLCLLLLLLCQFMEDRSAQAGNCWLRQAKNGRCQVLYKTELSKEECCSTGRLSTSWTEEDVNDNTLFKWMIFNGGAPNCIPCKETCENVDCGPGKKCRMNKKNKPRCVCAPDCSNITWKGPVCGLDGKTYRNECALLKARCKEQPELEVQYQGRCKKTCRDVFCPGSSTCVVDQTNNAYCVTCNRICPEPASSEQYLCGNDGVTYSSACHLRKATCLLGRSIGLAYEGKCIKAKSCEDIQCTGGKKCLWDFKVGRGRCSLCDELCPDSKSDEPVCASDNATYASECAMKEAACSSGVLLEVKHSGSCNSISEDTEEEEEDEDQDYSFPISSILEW
Streptavidin (Streptomyces avidinii), sequence (P22629 whole entry, looked up): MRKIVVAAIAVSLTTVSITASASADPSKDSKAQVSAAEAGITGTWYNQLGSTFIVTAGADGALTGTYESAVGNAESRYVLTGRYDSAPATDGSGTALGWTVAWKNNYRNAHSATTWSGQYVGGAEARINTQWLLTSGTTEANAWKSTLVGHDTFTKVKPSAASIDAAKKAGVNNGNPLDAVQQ

Structure (SMILES) | composite z-score [1] | composite z-score [2] | composite z-score [3] | composite z-score [4] | composite z-score [5] | composite z-score [6] | z-score [7] | composite z-score (Lefty1) | composite z-score [8] | z-score [9] | composite z-score [10] | z-score [11] | z-score [12] | z-score [13] | z-score [14] | composite z-score [15] | composite z-score [16] | composite z-score (Torsin-1A (Homo sapiens) [17]) | composite z-score (Torsin-1A (Homo sapiens) [18]) | composite z-score [19]
CCCC[C@@H](O)C1=C(COC)Cn2c(=O)n(-c3ccccc3)c(=O)n2[C@H]1CO | 0.0209 | -0.155 | -0.109 | 0.894 | -0.266 | 0.0646 | -0.239 | -0.0726 | 0.858 | -1.65 (inactive) | -0.296 | -0.915 (inactive) | -0.313 (inactive) | -0.0487 (inactive) | -1.11 (inactive) | -0.538 | -0.128 | -0.527 | -0.577 | 0.223
[N-]=[N+]=NCc1ccccc1C[C@]1(C(=O)O)COC(c2ccc(OCCCO)cc2)=N1 | -0.615 | -1.13 | -0.217 | -2.49 | -0.21 | -0.855 | -0.103 | -0.212 | -0.0491 | -0.536 (inactive) | -0.333 | 0.432 (inactive) | 0.475 (inactive) | -0.426 (inactive) | -0.916 (inactive) | -0.878 | -0.13 | 0.861 | 0.0486 | -1.03
CC(C)N1CC=CC23O[C@@H]4C=CCCOC(=O)C4[C@H]2C(=O)N(CCCCCO)[C@@H]3C1=O (stereo not given in full) | 3 | -0.349 | -0.133 | 0.834 | -1.21 | -0.886 | 1.34 | -0.376 | 0.717 | 0.0137 (inactive) | -0.135 | 0.317 (inactive) | -1.18 (inactive) | 0.199 (inactive) | -0.695 (inactive) | 1.88 | -0.224 | -1.35 | -1.12 | 0.0551
CCOC(=O)C1=C[C@@H](C(C)(C)C)N(S(=O)(=O)c2ccc(C)cc2)[C@H]1c1ccccc1Cl | 1.31 | 1.2 | 0.393 | 0.776 | 0.953 | 0.119 | 3.94 | 0.386 | 1.18 | 0.927 (inactive) | 0.548 | -3.79 (inactive) | 1.6 (inactive) | 0.986 (inactive) | 1.53 (inactive) | 1.11 | 0.029 | 0.296 | 0.315 | 0.577
CCC[C@@H]1C=C(C(=O)OCC)[C@H](c2ccccc2)N1S(=O)(=O)c1ccc(C)cc1 | 0.796 | 1.14 | 0.898 | 0.979 | 0.947 | 0.538 | 2.03 | 0.565 | 1.2 | 1.41 (inactive) | 0.539 | -4.29 (inactive) | 1.18 (inactive) | -0.527 (inactive) | -0.578 (inactive) | 0.795 | 0.436 | 0.131 | 0.373 | 0.203
